In the library only some 4.1% were active in any assay of this set; here they are far more common.
DAX1 inh-1: inhibits human nuclear receptor DAX1 | HEK293 Gal4-DAX1 luciferase reporter, luminescence | inhibition, % at 6.75 µM | 340,000 compounds, 0.99% hits;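 active means inhibition above the mean over all tested compounds plus 3 SD, cut at about 4.2% in these data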;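 further: 0% = DAX1-transfected cells with DMSO and 100% = empty-vector control cells with DMSO; inhibition shows as a rise in luminescence from relieved DAX1 repression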
Target sequence (P51843 207-470 limits assumed): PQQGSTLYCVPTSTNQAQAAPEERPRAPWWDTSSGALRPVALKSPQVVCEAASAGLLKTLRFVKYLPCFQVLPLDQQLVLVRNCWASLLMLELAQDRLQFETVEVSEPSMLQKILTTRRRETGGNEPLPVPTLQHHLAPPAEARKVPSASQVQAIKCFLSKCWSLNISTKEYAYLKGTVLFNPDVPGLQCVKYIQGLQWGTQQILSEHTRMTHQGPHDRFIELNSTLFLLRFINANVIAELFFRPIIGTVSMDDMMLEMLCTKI
DAX1 inh-2: inhibitors of DAX1 repression of SF-1 activated StAR promoter. HEK293T StAR-luciferase reporter, SF-1/DAX-1 repression relief. inhibition, % at 6.8 µM. 370,000 compounds, 1.1% hits. AID 652010;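 active means inhibition above the mean over all tested compounds plus 3 SD, cut at about 3.6% in these data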;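 further: 0% = DAX-1 cells with DMSO and 100% = cells lacking DAX-1 with DMSO; higher inhibition means more luminescence from relief of DAX-1 repression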
hgDAF-12 ag: hgDAF-12 agonism, primary luciferase screen | HEK293 GAL4-hgDAF12 UAS-luciferase reporter, agonist luminescence; normalized to butyrate control | activation, % at 6.8 µM | AID 687014 | 370,000 compounds, 1.8% hits;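 active means activation above a cutoff set at the mean of all screened compounds plus 3 SD, cut at about 10% in these data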;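 further: 0% = DMSO wells and 100% = sodium butyrate wells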
hcDAF-12 act: activators of H. contortus DAF-12 nuclear receptor | HEK293 hcDAF-12 lit1-tk-luc reporter, luminescence; 0% DMSO, 100% Δ7-dafachronic acid | activation, % at 6.8 µM | 370,000 compounds, 1.4% hits;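 active means activation above the mean of all tested compounds plus 3 SD, cut at about 5.5% in these data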;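 further: 100% = response to 3 µM Δ7-dafachronic acid high control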
ssDAF-12 act: activators of S. stercoralis DAF-12 nuclear receptor | HEK293 ssDAF-12/GRIP1 lit1-tk-luc reporter, luminescence; % of 3 µM dafachronic acid response | activation, % at 6.8 µM | 370,000 compounds, 1% hits | AID 652126;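 active means activation above the mean over all tested compounds plus 3 SD, cut at about 0.9% in these data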;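 further: 0% = DMSO-only wells and 100% = 3 µM delta7-dafachronic acid wells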
* = called active by the depositor; . = no result given.

SMILES	DAX1 inh-1	DAX1 inh-2	hgDAF-12 ag	hcDAF-12 act	ssDAF-12 act
CC(=O)c1ccc(N2CCN(S(=O)(=O)c3ccc4c(c3)CCC(=O)N4)CC2)cc1	.	-0.7	0.5	-1.4	-1.2
CC1=NN(C(=O)CCc2ccc3c(c2)OCO3)C(O)(C(F)(F)F)C1 (stereo not drawn)	0.7	-0.6	-0.7	-0.9	9.7*
CCOc1ccccc1-c1nnc(SCC(=O)NC2CC2)n1CC	-0.1	-0.8	2.7	4.5	1.1*
COC(=O)c1cc2c(c3c4cc(F)ccc4n(S(=O)(=O)c4ccc(C)cc4)c13)C(=O)N(Cc1ccc(N(C)C)cc1)C2	.	-0.6	1.4	0.1	-0.5
CCOc1cccc(C(=O)NC2=NCCS2)c1	8.1*	2.4	8.9	3.6	0.8
COc1cccc(C2C(C(N)=O)=C(C)Nc3nc(CCCO)nn32)c1 (stereo not drawn)	0.4	0.6	3.7	-0.1	-0.1
COc1ccc(-c2cc(C(=O)N3CCN(C(c4ccccc4)c4ccccc4)CC3)no2)cc1	0.4	.	.	.	.
CCN(CCn1cccn1)C(=O)CCc1nnc(-c2ccccc2)o1	-0.6	0.6	7.9	1.0	-0.5
CCCCNC(=O)c1cccc(NC(=O)C(=O)c2ccccc2NC(C)=O)c1	0.3	-0.1	-0.9	-2.1	-1.0
COc1ccc(C(=O)Nc2nnc(SCC(=O)NC3CC3)s2)cc1	1.5	1.5	10.8*	0.4	-0.1
COc1ccc(-c2cn3ccccc3n2)cc1[N+](=O)[O-]	2.1	-0.1	11.3*	1.8	-0.7
COC(=O)c1c(NC(=O)C2CCCCC2C(=O)O)sc2c1CCCCC2 (stereo not drawn)	4.9*	2.0	3.2	2.7	0.4
O=C(Nc1cccc2[nH]c([C@H]3C[C@H](O)[C@@H](CO)O3)nc12)NC(c1ccccc1)c1ccccc1	.	-0.6	-2.1	-2.3	-1.9
O=C(O)CC(CC(=O)Nc1ccc(F)c(Cl)c1)c1ccc(Cl)cc1Cl (stereo not drawn)	10.1*	0.5	0.8	-1.2	-2.0
Cc1cc(-c2nn3c(C)nnc3s2)ccc1NC(=O)C(C)(C)C	0.9	3.0	12.3*	5.3	0.4
CC1=NN(c2ccccc2)C(=O)/C1=C\c1sccc1C	1.2	0.4	1.6	3.0	1.7*
CN(C)c1ccc(/C=N\Nc2ccccn2)cc1	6.2*	2.1	9.0	4.3	0.2
O=C(NCCN1C(=O)S/C(=C\c2cccc(Cl)c2Cl)C1=O)C1=COCCO1	0.0	1.0	1.9	-0.7	-1.1
COc1ccc(CCNC(=O)Nc2cccs2)c(OC)c1	0.6	0.0	0.6	-1.9	-1.5
CC1CCN(C(=O)COC(=O)c2ccc3c(c2)OCO3)CC1	1.4	1.4	12.0*	1.7	-0.7
O=C(/C=C/c1ccc(F)cc1)NC(=S)NNC(=O)[C@H]1C[C@@H]1c1ccccc1	0.3	3.6*	5.5	0.4	-0.4
COc1ccccc1NC(=S)NNC(=O)c1nn(C)c(C)c1Cl	1.8	0.0	5.6	2.5	-0.8
C/C(=N\Nc1ccc2nncn2n1)c1cccs1	2.9	1.3	4.9	2.6	0.6
O=S(=O)(NCC(c1ccco1)N1CCc2ccccc2C1)c1ccc(Br)cc1 (stereo not drawn)	0.0	3.7*	1.5	-0.7	-0.9
Cc1nc(C)c(-c2csc(Nc3ccccn3)n2)s1	-0.7	0.2	6.1	3.9	0.3
SMILES	DAX1 inh-1	DAX1 inh-2	hgDAF-12 ag	hcDAF-12 act	ssDAF-12 act
CCN(CC)CCn1c(C)nc2ccccc21	4.3*	-0.2	4.6	0.4	-1.1
CCCN(C(=O)c1nc2nc(C)cc(C)n2n1)c1c(N)n(Cc2ccccc2)c(=O)[nH]c1=O	2.1	3.8*	-0.6	-1.8	-1.4
O=C(CSc1nnc(NC(=O)c2ccccc2Cl)s1)NC1CC1	2.0	1.0	7.1	5.6*	-0.3
Cc1cccc(-n2cnc3cc(C(=O)NCC4CCCO4)ccc32)c1 (stereo not drawn)	0.1	-3.2	0.4	-1.6	-1.6
COC(=O)c1ccc(/C=C/c2nc3ccccc3c(=O)[nH]2)cc1	-0.2	-0.2	3.0	0.2	-0.5
COCCCNC(=O)C[C@H]1C[C@@]2(C(=O)OC)C(=C[C@H](COCc3ccccc3)O[C@@H]2C)N(CCc2ccc(OC)c(OC)c2)C1=O	.	-0.5	1.7	-1.8	-1.1
NC(=S)c1ccc(OCCCc2ccccc2)cc1	3.2	1.2	11.7*	1.6	-0.7
COc1cccc(C(=O)Nc2ccc3[nH]ncc3c2)c1	2.7	1.6	10.5*	4.8	-0.1
